# From PubChem BioAssay AID720519 (National Center for Advancing Translational Sciences (NCATS), 2013)
# Results filed as inconclusive are left out. Entries that show only a call come without a potency. The source made the active and inactive calls. Calls follow the shape of the dose curve; as a rule, active = well fitted activation curve with a large enough effect; inconclusive = small, poorly fitted or top-dose-only effect; inactive = flat fitted curve, though single readings scatter.
# Assay: qHTS for Inhibitors of Cell Surface uPA Generation: Confirmatory Assay for Cherry-picked Compounds
# Conditions: cell surface uPA activity generation, qHTS confirmation; series mostly up to 115 µM
# In short: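 RAW 264.7 cells at 4000/well, incubated overnight, then treated with compounds. After 24 h at 37 C, viability was read by ATPlite luminescence. An increase in signal indicates blocked uPA-dependent LF entry.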
# Potency is read from the fitted curve at half-maximal effect.
row,SMILES,Potency
1,COc1ccc2nc(SC(C)C(=O)NC3(C#N)CCCCC3)[nH]c2c1 (stereo not drawn),inactive
2,CN(C)S(=O)(=O)c1cccc(C(=O)OCC(=O)NCc2ccc3c(c2)OCO3)c1,inactive
3,O=C1CCCC/C1=C\Nc1ccc(S(=O)(=O)Nc2cnc3ccccc3n2)cc1,inactive
4,CC(=O)Oc1ccc(OC(C)=O)c(SCCCCCCl)c1,inactive
5,COc1ccc(C2=Nc3ccccc3C2(O)CCN2C(=O)c3ccccc3C2=O)cc1 (stereo not drawn),inactive
6,C=CC1=C(C(=O)O)N2C(=O)[C@@H](NC(=O)/C(=N\O)c3csc(N)n3)[C@H]2SC1 (stereo in doubt),inactive
7,O=C(Nc1ccc2c(c1)CCC2)Nc1ccc2c(c1)OCO2,inactive
8,Cc1cc(OC(C)C(=O)NCc2ccccn2)c2c(C)cc(=O)oc2c1 (stereo not drawn),inactive
9,Cc1ccc([C@H]2C(C(=O)O)=CC[C@@H](c3cccc(C)c3)N2S(=O)(=O)c2ccc(C)cc2)cc1,inactive
10,CC(=O)n1cc(/C=N/NC(=O)c2ccc([N+](=O)[O-])cc2)c2ccccc21,inactive
11,CCc1nccn1CCC(=O)N1CCc2c([nH]c3ccccc23)C1CC(C)C (stereo not drawn),inactive
12,C=CC(=O)N1C/C(=C/c2ccccc2)C(=O)/C(=C\c2ccccc2)C1,26.1 µM (active)
13,CCCC1=NN(C(=O)Cc2ccc(OC)cc2)C(O)(C(F)(F)F)C1 (stereo not drawn),inactive
14,C=CCNC(=S)NCC=C,inactive
15,Cc1ccc(Nc2cc(C)c3ccc(O)cc3n2)cc1C,6.56 µM (active)
16,O=C(Nc1ccc(N2CCOCC2)cc1)c1ccc(Cl)c(S(=O)(=O)N2CCCC2)c1,inactive
17,CC(=O)Nc1nc2ccccc2[nH]1,inactive
18,CC(C)OC(=O)Nc1ccc(-c2ccc(NC(=O)OC(C)C)cc2Cl)c(Cl)c1,inactive
19,CS/C(=C\[N+](=O)[O-])Nc1ccccc1,inactive

row,SMILES,Potency
1,CC(=O)[C@@]1(O)[C@H](C)CC2C3CC=C4CC(OP(=O)(O)O)CC[C@]4(C)C3CC[C@@]21C (stereo partly drawn),inactive
2,COc1ccc(/C=N/NC(=O)COc2ccc3ccccc3c2)c(C(=O)O)c1OC,inactive
3,COCc1c(C(=O)Nc2nc(C)cs2)oc2ccccc12,inactive
4,COC(C[C@H](O)[C@H](C)[C@@H](O)COCc1ccccc1)OC,inactive
5,Cc1c(NC(=S)Nc2ccc(Cl)cc2)c(=O)n(-c2ccccc2)n1C,inactive
6,CC(C)CNC(=O)COC(=O)CCC(=O)c1cccs1,inactive
7,O=C(CSc1ccc(Cl)cc1)Nc1ccc(C2SCCS2)cc1,inactive
8,CC(C)(O)C#Cc1ccc(C(=O)N2CCCC(CCC(=O)NCc3ccccc3F)C2)cc1 (stereo not drawn),inactive
9,CC(=O)Nc1sc(C)c(C)c1C(=O)OCC(=O)NC(C)c1ccccc1 (stereo not drawn),inactive
10,CC(=O)c1ccc(NC(=O)CN2CCN(c3ccccc3)CC2)cc1,inactive
11,Cc1ccc(C(=O)NNC(=O)CNc2cccc(Cl)c2)cc1,inactive
12,COc1cc2cc(CN(CCN3CCOCC3)C(=O)Nc3ccc(F)cc3)c(=O)[nH]c2cc1OC,inactive
13,Cc1nc(NC(=O)COC(=O)CCc2ccccc2)c(Cl)cc1Cl,inactive
14,COc1ccc([C@H]2[C@H](C(=O)OC(C)(C)C)N3N=Cc4ccccc4C3C23C(=O)c2ccccc2C3=O)cc1OC (stereo partly drawn),inactive
15,O=C(C[C@@H]1C/C=C\C[C@H](Cc2ccc(F)cc2)C(=O)OC[C@H]2CCCN2C1=O)N[C@H](CO)Cc1ccccc1,inactive
16,CCN(CC)c1ccc(C=NCCc2ccc(S(N)(=O)=O)cc2)cc1,inactive
17,O=[N+]([O-])c1ccc(-c2cn3c(n2)SCC3)cc1,inactive
18,C=CCn1c(C)cc(C(=O)COC(=O)/C=C/c2cccc(OC)c2)c1C,inactive
19,Cn1nc(C(C)(C)C)c([N+](=O)[O-])c1C(=O)N1CCOCC1,inactive
